Measurements taken from PubChem BioAssay AID778 (Sanford-Burnham Center for Chemical Genomics, 2007).
Out of some 96,000 compounds screened, about 20,000 (21%) were called active.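 How the source made its calls: active means CYP2C19 inhibition above a set limit at 5 µM in the primary screen (cut at about 50% in these data); inactive means the rest.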 The list is a sample of the results.

Target: Cytochrome P450 2C19 (Homo sapiens) (UniProt P33261)
Test: blockers of cytochrome P450 2C19 activity – biochemical, luminescence, ADME assay, primary screen (AID 778);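 further: plate controls were negative control wells for no effect and 2.5 mM tranylcypromine positive control for full effect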
Details: CYP2C19 Supersomes, luciferin-H EGE luminescence, 30 min; at 5 µM; active compounds read high

Sequence of Cytochrome P450 2C19 (Homo sapiens) (P33261 whole entry, looked up): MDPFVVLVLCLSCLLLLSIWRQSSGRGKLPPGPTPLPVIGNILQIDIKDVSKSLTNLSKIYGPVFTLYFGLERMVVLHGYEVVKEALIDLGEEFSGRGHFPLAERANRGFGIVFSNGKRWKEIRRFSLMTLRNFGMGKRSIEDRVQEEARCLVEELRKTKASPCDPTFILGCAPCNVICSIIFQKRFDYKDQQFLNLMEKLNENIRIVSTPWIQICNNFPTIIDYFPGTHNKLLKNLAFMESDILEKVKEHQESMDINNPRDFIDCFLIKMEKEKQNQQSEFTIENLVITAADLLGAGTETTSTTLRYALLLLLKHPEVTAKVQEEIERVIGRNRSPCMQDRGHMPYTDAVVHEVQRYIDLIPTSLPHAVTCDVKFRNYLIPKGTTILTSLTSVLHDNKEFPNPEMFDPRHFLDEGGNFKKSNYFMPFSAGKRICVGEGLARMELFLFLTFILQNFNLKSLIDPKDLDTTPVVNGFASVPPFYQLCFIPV

inhibition, active:
CCCN(CCC)C(=O)C1c2ccccc2Oc2ccccc21 57.1%
CCC(Oc1ccccc1)C(=O)NCc1cccnc1 (centres undefined) 67.7%
CC1(C)C2CCC1(C)C(OC(=O)CCn1ccnc1)C2 (centres undefined) 99.5%
CN(C(=O)CSc1nnnn1-c1ccccc1)C1CCCCC1 71.1%
Clc1ccc(CSc2nnc([C@@H]3CCCN3)o2)cc1 97.9%
C=CCNC(=O)c1csc(-c2ccccc2)n1 67.4%
O=C(Nc1cccc(NC(=O)N2CCN(c3ccccc3)CC2)c1)N1CCN(c2ccccc2)CC1 72%
O=C(Nc1ccccc1)N1CCN(Cc2ccccc2)CC1 76.7%
CC1(C)CC(=O)C(C=NCCN2CCN(C(=S)Nc3cccc(Cl)c3)CC2)=C(O)C1 60.5%
O=C(CCS(=O)(=O)c1cccc2nonc12)NCCc1ccccc1Cl 75%
O=C(Nc1ccc(Br)cc1)C1CCC(=O)N1Cc1ccccc1Cl (centres undefined) 96.4%
Nc1ccc(SCCN2C(=O)c3ccccc3C2=O)cc1 94.6%
COCc1nc2ccccc2n1Cc1ccccc1Br 55.6%
O=C(CNS(=O)(=O)c1cccc(C(F)(F)F)c1)Nc1ccccc1F 74.7%
O=c1cc(Cn2nnc(-c3ccc(Cl)cc3)n2)nc2sccn12 65.5%
CSc1nc(N(C)NC(=O)c2cccc(C)c2)c2ccccc2n1 77%
CCOc1ccc(C(C)C)cc1S(=O)(=O)n1nc(C)cc1C 73.6%
COc1ccc(S(=O)(=O)N2CCCCC2)cc1Br 92%
COC(=O)c1ccccc1NC(=O)C1CCN(S(=O)(=O)c2cc(OC)ccc2OC)CC1 93.5%

inhibition, inactive:
C=CCNC(=O)C1CC=CCC1C(=O)O (centres undefined) -11.3%
c1ccc2cc(OCCN3CCCC3)ccc2c1 4.2%
CCOc1cccc(/C(O)=C2/C(=O)C(=O)N(CCOC)C2c2ccncc2)c1 (centres undefined) -18.2%
Nc1nonc1-c1nc2ccccc2n1Cc1ccc(F)cc1 44.1%
Cc1cccc(CSc2nnc(NC(=O)CSc3nnc(C)s3)s2)c1 20.2%
CCOC(=O)c1cnc2sccn2c1=O -11.8%
CCOc1ccc(OCC)c(NC(=O)C(NS(=O)(=O)c2ccc3c(c2)oc(=O)n3C)C(C)C)c1 (centres undefined) 20.9%
O=C(Nc1nccs1)C1CCN(S(=O)(=O)c2ccc(Cl)c(C(F)(F)F)c2)CC1 36.3%
Cc1[nH]n(-c2ccccc2)c(=O)c1CCOC(=O)c1ccc(C(F)(F)F)cc1 31.8%
COc1cccc(CNc2nc3nc4c(c(=O)n3[nH]2)CCC4)c1 -17.3%
CC(C)(C)c1nc(NCC2CCCO2)c2nnn(Cc3ccccc3)c2n1 (centres undefined) 33.4%
COc1ccc(CCN(C)CCN2C(=O)c3ccccc3C2=O)cc1OC 2.8%
NC(=O)COc1ccc(/C=N/NC(=O)C2CCCN2S(=O)(=O)c2ccc(Cl)cc2)cc1 (centres undefined) 19.2%
O=C(Cc1ccccc1)N/N=C/c1ccc(Cl)cc1Cl 7.9%
Cc1ccc(N(C(=O)CC2NC(=O)NC2=O)C2(C(=O)NC3CCCC3)CCCCC2)cc1 (centres undefined) -3.8%
CC(C)NC(=O)C(=O)NCCN1CCN(S(=O)(=O)c2ccc(Cl)cc2)CC1 7.4%
O=C(CN1CCN(c2ccccn2)CC1)NCc1cccs1 34.7%
O=C(Nc1cccc2cccnc12)c1cccc(N2C(=O)CCC2=O)c1 22.2%
CCOCCCNC(=O)Cc1cc(=O)[nH]c(=O)[nH]1 -18.9%
Nc1c(-c2ccc(F)cc2)cnn1C1CCS(=O)(=O)C1 (centres undefined) -15.6%
COC(=O)c1ccc(Cc2ccccc2)o1 -1.3%
Cc1ccc(OS(=O)Nc2cccc3nccnc23)cc1 (centres undefined) 38.8%
Cc1nn(-c2ccccc2)c2c1C(=O)NC(=O)C(C)(C)C2 28%
O=C(CSc1nc(-c2ccco2)cc(C(F)(F)F)n1)NCc1cccs1 8.5%
Cc1ccc(-c2noc(CC(c3ccccc3)c3ccccc3)n2)cc1 19.9%
c1ccc(CC2CCN(c3nc4ccccc4n4cnnc34)CC2)cc1 -7.7%
C/C(=C\C(=O)c1ccc(Br)cc1)N1CCCCC1 7.2%
CC1Cc2ccccc2N1C(=O)CSc1nnc(-c2ccc(S(=O)(=O)N3CCCCC3)cc2)o1 (centres undefined) 12.5%
Cn1c(C(=O)N2CCC(C(N)=O)CC2)cc2c(=O)n(C)c3ccccc3c21 -10.1%
c1ccc2[nH]c(NCCN3CCOCC3)nc2c1 7.5%
CS(=O)(=O)N(CC(=O)N1CCOCC1)c1ccc2c3c(cccc13)CC2 32.7%
O=c1[nH][nH]c(=O)c2cc(N3CCCC3)ccc12 0.9%
Cc1cc(OC(=O)c2c(Cl)cccc2Cl)nc(C)n1 -6.5%
CCn1c(SCC(=O)Nc2ccc(OC)c(OC)c2)nnc1-c1c[nH]c2ccccc12 42.9%
CSC1=N/C(=C\c2ccc3c(c2)OCO3)C(=O)S1 0.4%
Cc1ccn(C(CC(=O)c2ccc(Br)cc2)C(=O)O)n1 (centres undefined) -25.7%
O=C(CSc1ncnc2c1cnn2CCc1ccccc1)Nc1ccc(F)cc1 7.1%
Cc1noc(C)c1S(=O)(=O)Nc1ccc(C(=O)O)cc1 2.3%
Cc1ccc(C(=O)NNC(=O)OC(C)(C)C)c(Cl)c1 14.6%
CCOC(=O)c1cc(-c2ccc(Cl)s2)nc2c1c(C)nn2C 17.2%
CCOC(=O)C1CCN(C(=O)C2CCN(S(=O)(=O)c3c(C)noc3C)CC2)CC1 14.7%
CCSC(C)CC1C/C(=N/O)c2c(C)noc2C1 (centres undefined) 40.9%
CCCNC(=O)Nc1ccccc1C(=O)Nc1ccc(OC)cc1 40.1%
O=C(O)CN1C(=O)CC(Cc2ccccc2)C1=O (centres undefined) -1%
Cc1ccccc1NC(=S)Nc1cccc([N+](=O)[O-])c1 46.2%
Cc1nc2nc[nH]n2c(=O)c1NC(=O)c1cccc(OCC(C)C)c1 -12.5%
O=C(CSc1nnc(-c2cnccn2)n1Cc1ccco1)c1ccc(Cl)c(Cl)c1 5.6%
O=C1CC(c2cccc(F)c2)C2=C(CCCC2=O)N1 (centres undefined) 8.1%
C=CCn1c(SCC(=O)/C(C#N)=C(\C)N)nc2sc(C)c(C)c2c1=O 6.6%
O=C1c2ccccc2C(=O)N1CCc1nn[nH]n1 -6.8%
Cc1cc(C(=O)CSc2nc(N)cc(=O)[nH]2)c(C)n1CCc1ccc(Cl)cc1 37%
CCN(CC)c1ccc(C2C3CCCCC3(O)CCN2CC(=O)Nc2ccccc2)cc1 (centres undefined) 21.9%
Cc1cccc(S(=O)(=O)CC(=O)Nc2nc(-c3ccccc3)cs2)c1 35.4%
Cc1ccccc1C(=O)NCCN=C1NS(=O)(=O)c2ccccc21 11.7%
CC(C)=C(NC(=O)c1ccco1)C(=O)NCCc1nc2ccccc2[nH]1 -12.2%
CCOC(=O)c1[nH]c2ccc(OC)cc2c1NC(=O)CCN1CCN(Cc2ccccc2)CC1 32.7%
COCCNC(=O)Cn1cc2c(n1)CCCCC2 -6.8%
Cc1c(CCO)c(=O)[nH]n1C(=O)c1c(F)cccc1F 10%
Brc1cnc(N2CCCC2)nc1N1CCCCC1 1.7%
N=c1c2c(-c3ccccc3)c(-c3ccccc3)oc2ncn1Cc1ccco1 19.1%
CC1CCc2c(sc3c2C2=NS(=O)(=O)CCN2C=N3)C1 (centres undefined) -10%
COC(=O)c1ccc(S(=O)(=O)N2CCC(c3nc4ccccc4o3)CC2)cc1 8.7%
O=C(O)CCCC(=O)Nc1ccccc1-n1ccnc1 -4.7%
Cc1ccc(-c2csc(NC(=O)Cc3cccs3)n2)cc1C 10%
O=c1[nH]c2ccccc2n2c(-c3ccccc3)nnc12 32.6%
Cc1nn(C)cc1/C=N/NC(=O)c1sc2ccccc2c1Cl 37.3%
COc1ccc(C(=O)Cc2cnn(-c3ccccc3)c2)c(O)c1 24.9%
COc1ccccc1CNC(=O)CCCNS(=O)(=O)c1cccc2nsnc12 7.7%
O=C1c2oc3ccccc3c(=O)c2C(c2cccc(O)c2)N1c1ccccn1 (centres undefined) 38.4%
CCOc1ccccc1C(=O)NCc1ccco1 14.6%
CCC(=NC1CC(C)(C)NC(C)(C)C1)C1=C(O)CC(C)(C)CC1=O 3.6%
CCCOC(=O)Nc1ccccc1C(N)=O 5.8%
COc1cc(C2C(C#N)=C(N)Oc3n[nH]c(-c4ccccn4)c32)cc(OC)c1OC (centres undefined) 1.9%
COC(=O)CN(c1nc(C)c(Cl)c(OC)n1)S(=O)(=O)c1ccc(C)cc1 19.1%
CCOC(=O)c1cc(NC(=O)c2cccnc2)cc(C(=O)OCC)c1 22.9%
O=C(O)c1cccnc1NC1CCCC1 6.9%
c1ccc(-c2oc3ncnc(N4CCOCC4)c3c2-c2ccccc2)cc1 9.2%
Cc1ccc2cccc(O)c2[n+]1[O-] 1.9%
CCOc1ccc2[nH]c(=O)c(CN(CCCO)C(C)=O)cc2c1 -11.4%
CCOc1cc(CNCCN(C)C)c(Cl)cc1OCC(=O)NCCc1ccccc1 -1.1%
